Records with an inconclusive call do not appear. The source made the active and inactive calls. Calls come from the whole dose curve; as a rule, active = well fitted inhibition curve with a large enough effect; inconclusive = small, poorly fitted or top-dose-only effect; inactive = flat fitted curve, though single readings scatter.
Legend:
[1] = test system: CRL-7250; assay: Cytotoxic Profiling of Annotated Libraries Using Quantitative High-Throughput Screening (AID 1296008); details: Five cell lines viability, CellTiter-Glo ATP luminescence, 48-72 h; active compounds read low; for max response: % is set by controls: 0 for no effect and ±100 for the full control effect
Summary of the method: (§1)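 Cytotoxicity was measured as CellTiter-Glo ATP luminescence, read after 10 min at room temperature. Compound treatment of the cells lasted 48 or 72 hr at 37 degrees Celsius in a qHTS format.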

[2] = test system: HEK293; assay: as above; details: Five cell lines viability, CellTiter-Glo ATP luminescence, 48-72 h; active compounds read low
Summary of the method: as §1

[3] = test system: HaCat; assay: as above; details: Five cell lines viability, CellTiter-Glo ATP luminescence, 48-72 h; active compounds read low
Summary of the method: as §1

[4] = test system: KB-3-1; assay: as above; details: Five cell lines viability, CellTiter-Glo ATP luminescence, 48-72 h, active compounds read low
Summary of the method: as §1

[5] = test system: NIH3T3; assay: as above; details: Five cell lines viability, CellTiter-Glo ATP luminescence, 48-72 h; active compounds read low
Summary of the method: as §1

[6] = test system: HEK293T; assay: qHTS assay to identify novel small-molecules to repurpose for Merkel cell carcinoma treatment (AID 1296009); details: MCC and control cell lines, CellTiter-Glo viability, 72 h; at 44.8 µM (top of the series) unless noted
Summary of the method: (§2)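 After compound transfer in DMSO, plates were kept 72 hr at 37 degree celsius. Luminescent ATP signal from CellTiter-Glo served as viability measure, normalized against DMSO and no-cell controls.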

[7] = test system: MCC-13; assay: as above; details: MCC and control cell lines, CellTiter-Glo viability, 72 h; series mostly up to 46 µM
Summary of the method: as §2

[8] = test system: MCC-26; assay: as above; details: MCC and control cell lines, CellTiter-Glo viability, 72 h; series mostly up to 46 µM
Summary of the method: as §2

[9] = test system: MKL-1; assay: as above; details: MCC and control cell lines, CellTiter-Glo viability, 72 h; series mostly up to 46 µM
Summary of the method: as §2

[10] = test system: HACAT; assay: as above; details: MCC and control cell lines, CellTiter-Glo viability, 72 h; at 44.8 µM (top of the series) unless noted
Summary of the method: as §2

[11] = test system: P94_40; assay: qHTS profiling for inhibitors of Plasmodium falciparum proliferation (AID 504749);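 note: 0% = DMSO vehicle and full inhibition = artemisinin control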; details: P. falciparum in erythrocytes, SYBR Green DNA, 72 h; series mostly up to 28.7 µM
Summary of the method: (§3)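 Three-day growth assay of blood-stage parasites in erythrocytes (0.3% parasitemia, 2.5% hematocrit) at 37 C, 5% CO2, quantified by SYBR Green DNA staining after overnight detergent lysis.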

[12] = test system: PAD; assay: as above; details: P. falciparum in erythrocytes, SYBR Green DNA, 72 h; series mostly up to 28.7 µM
Summary of the method: as §3

[13] = test system: PC15; assay: as above; details: P. falciparum in erythrocytes, SYBR Green DNA, 72 h; series mostly up to 28.7 µM
Summary of the method: as §3

[14] = test system: PC26; assay: as above; details: P. falciparum in erythrocytes, SYBR Green DNA, 72 h; series mostly up to 28.7 µM
Summary of the method: as §3

[15] = test system: PC49; assay: as above; details: P. falciparum in erythrocytes, SYBR Green DNA, 72 h; series mostly up to 28.7 µM
Summary of the method: as §3

[16] = test system: SC27B; assay: as above; details: P. falciparum in erythrocytes, SYBR Green DNA, 72 h; series mostly up to 28.7 µM
Summary of the method: as §3

[17] = test system: TAB109; assay: as above; details: P. falciparum in erythrocytes, SYBR Green DNA, 72 h; series mostly up to 28.7 µM
Summary of the method: as §3

[18] = test system: TAB113; assay: as above; details: P. falciparum in erythrocytes, SYBR Green DNA, 72 h; series mostly up to 28.7 µM
Summary of the method: as §3

[19] = test system: TAB165; assay: as above; details: P. falciparum in erythrocytes, SYBR Green DNA, 72 h; series mostly up to 28.7 µM
Summary of the method: as §3

[20] = test system: W2; assay: as above; details: P. falciparum in erythrocytes, SYBR Green DNA, 72 h; series mostly up to 28.7 µM
Summary of the method: as §3
Note: nearly all actives have a fitted effect of over 60% in size.

CN1CC(=O)NC1=N
inactive: max response [1] -20.6% | outcome [2] | max response [3] -1.43% | max response [4] 3.48% | max response [5] -1.3% | outcome [6] | outcome [7] | outcome [8] | outcome [9]

CC(=O)N[C@@H](CC(C)C)C(=O)O
inactive: max response [1] -9.67% | max response [2] -5.66% | outcome [3] | max response [4] -12.6% | max response [5] -1.86% | outcome [10] | outcome [7] | outcome [9]

C[C@@H]1O[C@@H](OC[C@H]2O[C@@H](Oc3c(-c4ccc(O)c(O)c4)oc4cc(O)cc(O)c4c3=O)[C@H](O)[C@@H](O)[C@@H]2O)[C@H](O)[C@H](O)[C@H]1O
inactive: Potency [11] | Potency [12] | Potency [13] | Potency [14] | Potency [15] | Potency [16] | Potency [17] | Potency [18] | Potency [19] | Potency [20] | max response [1] -4.29% | outcome [2] | max response [3] 2.78% | max response [4] 16.6% | max response [5] -8.53% | outcome [6] | outcome [7] | outcome [8] | outcome [9]

CC[C@]12CCCN3CCc4c(n(c5ccccc45)[C@@](O)(C(=O)OC)C1)[C@@H]32
inactive: outcome [1] | max response [2] 0.673% | outcome [3] | max response [4] 3.99% | outcome [5] | outcome [10] | outcome [7] | outcome [9]

OC(CCN1CCCC1)(c1ccccc1)C1CCCCC1 (centres undefined)
inactive: max response [1] -24% | max response [2] -13.4% | max response [3] 3.13% | max response [4] -9.13% | outcome [5] | outcome [7] | outcome [8] | outcome [9]

CC(=O)[C@@]1(O)CC[C@H]2[C@@H]3C[C@H](C)C4=CC(=O)C=C[C@]4(C)[C@@]3(F)[C@@H](O)C[C@@]21C
inactive: max response [1] -3.29% | outcome [2] | max response [3] 4.35% | max response [4] 9.43% | max response [5] 4.42% | outcome [6] | outcome [7] | outcome [9]

CCCCCCCCCCCCCCCCN
inactive: Potency [11] | Potency [12] | Potency [13] | Potency [14] | Potency [15] | Potency [16] | Potency [17] | Potency [19] | Potency [20] | max response [1] -3.5% | outcome [2] | max response [3] -13.8% | max response [4] 5.46% | max response [5] -1.53% | outcome [6] | outcome [7] | outcome [8] | outcome [9]

CC(C)C[C@@H](N)C(=O)O
inactive: Potency [11] | Potency [12] | Potency [13] | Potency [14] | Potency [15] | Potency [16] | Potency [17] | Potency [18] | Potency [19] | Potency [20] | max response [1] -5.17% | outcome [2] | max response [3] 4.82% | max response [4] 12.7% | max response [5] 4.91% | outcome [6] inactive [at 17.4 µM] | outcome [7] | outcome [8] | outcome [9]

CC(C)=CCC/C(C)=C/CO
inactive: Potency [11] | Potency [12] | Potency [13] | Potency [14] | Potency [15] | Potency [16] | Potency [17] | Potency [18] | Potency [19] | Potency [20] | outcome [1] | outcome [2] | max response [3] -2.14% | max response [4] 8.27% | max response [5] -13.7% | outcome [6] | outcome [7] | outcome [8] | outcome [9]

Cc1c(I)c(=O)n(-c2ccccc2)n1C
inactive: Potency [11] | Potency [12] | Potency [13] | Potency [14] | Potency [15] | Potency [16] | Potency [17] | Potency [18] | Potency [19] | Potency [20] | max response [1] 1.27% | max response [2] -2.1% | max response [3] -20.9% | max response [4] 2.22% | outcome [5] | outcome [7] | outcome [8] | outcome [9]

C[N+](C)(C)CC(O)CC(=O)[O-] (centres undefined)
inactive: max response [1] -9.06% | max response [2] -5.18% | max response [3] 4.86% | max response [4] -5.76% | outcome [5] | outcome [7] | outcome [8] | outcome [9]

NNc1nnc(NN)c2ccccc12
inactive: Potency [11] | Potency [12] | Potency [13] | Potency [14] | Potency [15] | Potency [16] | Potency [17] | Potency [18] | Potency [19] | max response [1] 4.89% | max response [2] -11.7% | max response [3] 3.01% | max response [4] -5.02% | outcome [5] | outcome [7] | outcome [8] | outcome [9]

C/C=C/C(=O)N(CC)c1ccccc1C
inactive: max response [1] -6.75% | max response [2] 0.227% | max response [3] 0.376% | max response [4] 21.1% | max response [5] 1.85% | outcome [7] | outcome [8] | outcome [9]

CCN(CC)S(=O)(=O)c1ccc(C(=O)O)cc1
inactive: Potency [11] | Potency [12] | Potency [13] | Potency [14] | Potency [15] | Potency [16] | Potency [17] | Potency [18] | Potency [19] | Potency [20] | max response [1] -2.94% | outcome [2] | max response [3] 1.67% | max response [4] 7.96% | max response [5] -6.52% | outcome [6] | outcome [7] | outcome [9]

CC(=O)Nc1ccc(OCCOCCOc2ccc(NC(C)=O)cc2)cc1
inactive: Potency [11] | Potency [12] | Potency [13] | Potency [14] | Potency [15] | Potency [16] | Potency [17] | Potency [18] | Potency [19] | Potency [20] | max response [1] 0.416% | outcome [2] | max response [3] 3.25% | max response [4] -2.03% | max response [5] 4.13% | outcome [6] | outcome [7] | outcome [8] | outcome [9]
